# Reference: the supplement of paper PMC3545927
# The list shows a part of the results. How many sequences the whole screen found active is unknown.
# B1: HC1096 (peptide)
# chain: CAGEVPSTEDAGNASASA
# B2: HC2479 (peptide)
# chain: CAPTPCSAHLAGNASASA
# B3: HC1578 (peptide)
# chain: CAFAPTLWARAGNASASA
# B4: FS-663 (peptide)
# chain: CAHSKRRVRDAGNASASA
# B5: FS-1594 (peptide)
# chain: CAHSSRPVRDAGNASASA
# B6: HC729 (peptide)
# chain: CAADVIPVRRAGNASASA
# B7: FS-641 (peptide)
# chain: CAAKSRPKRRAGNASASA
# B8: FS-523 (peptide)
# chain: CAAKSRPVRGAGNASASA
# B9: FS-40 (peptide)
# chain: CAKIARPKKRAGNASASA
# B10: FS-2865 (peptide)
# chain: CAHSKRKISWAGNASASA
# B11: HC1419 (peptide)
# chain: CAAKSKFGYGAGNASASA
# B12: FS-2873 (peptide)
# chain: CAMSKRDVLDAGNASASA
# B13: HC436 (peptide)
# chain: CAGCTWMNSTAGNASASA
# B14: HC1641 (peptide)
# chain: CAAAGQLDLSAGNASASA
# B15: HC2201 (peptide)
# chain: CAEVNTSTWVAGNASASA
# B16: HC91 (peptide)
# chain: CAVVCKSMSYAGNASASA
# B17: HC1848 (peptide)
# chain: CATWPCSGSWAGNASASA
# B18: HC720 (peptide)
# chain: CASLTPCTCGAGNASASA
# B19: HC1665 (peptide)
# chain: CALEECSQHLAGNASASA
# B20: FS-2273 (peptide)
# chain: CARKSRPVSVAGNASASA
# B21: FS-522 (peptide)
# chain: CAAKSRPVRDAGNASASA
# B22: FS-2164 (peptide)
# chain: CARPKRGWVWAGNASASA
# B23: FS-2100 (peptide)
# chain: CARVKRGSKVAGNASASA
# B24: FS-2605 (peptide)
# chain: CARSKRGWVWAGNASASA
# B25: FS-2101 (peptide)
# chain: CARVKRGWVWAGNASASA
# B26: FS-2459 (peptide)
# chain: CARSKRSWMWAGNASASA
# B27: FS-2530 (peptide)
# chain: CARVKRIFYQAGNASASA
# B28: HC1282 (peptide)
# chain: CARVESENKVAGNASASA
# Biological target: furin, P09958
# Sequence (P09958 whole entry): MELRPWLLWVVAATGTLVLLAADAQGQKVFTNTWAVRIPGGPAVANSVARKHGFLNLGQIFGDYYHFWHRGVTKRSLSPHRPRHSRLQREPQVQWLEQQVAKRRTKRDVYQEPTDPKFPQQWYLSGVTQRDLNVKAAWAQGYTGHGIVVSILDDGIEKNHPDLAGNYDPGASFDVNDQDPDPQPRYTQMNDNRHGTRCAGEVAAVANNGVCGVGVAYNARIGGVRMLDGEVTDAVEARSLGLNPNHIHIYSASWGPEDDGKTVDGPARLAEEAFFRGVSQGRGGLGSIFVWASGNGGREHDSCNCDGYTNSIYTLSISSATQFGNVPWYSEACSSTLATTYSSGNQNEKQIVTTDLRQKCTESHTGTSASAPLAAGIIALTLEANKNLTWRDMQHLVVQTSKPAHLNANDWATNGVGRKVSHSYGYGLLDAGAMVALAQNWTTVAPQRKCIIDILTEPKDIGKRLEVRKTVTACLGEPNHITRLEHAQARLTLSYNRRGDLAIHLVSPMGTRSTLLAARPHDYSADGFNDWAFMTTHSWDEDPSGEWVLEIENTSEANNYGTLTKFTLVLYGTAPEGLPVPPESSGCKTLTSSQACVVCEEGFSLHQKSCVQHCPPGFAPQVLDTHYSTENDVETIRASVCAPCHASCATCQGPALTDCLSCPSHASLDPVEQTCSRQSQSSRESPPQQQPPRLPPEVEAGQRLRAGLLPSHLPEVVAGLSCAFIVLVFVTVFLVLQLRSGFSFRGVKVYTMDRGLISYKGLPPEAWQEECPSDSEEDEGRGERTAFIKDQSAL
# Experiment: furin cleavage Z-score vs untreated control; higher = more cleavage, active = 3.5 or more, inactive = 1 or less, 8 variable residues between constant flanks
# How it was run: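 Purified furin cleaved 8-mer peptides that were fused to a cDNA oligonucleotide and held on magnetic beads by their N-terminus. Each 0.01 ml reaction used a 1:10 enzyme:substrate ratio in 50 mM HEPES pH 7.5 with CaCl2 and NaCl and ran 7.5, 15 or 30 min. Released DNA was adapter-tagged by PCR and sequenced, and read counts gave abundance. The cleavage Z-score came from log counts against furin-free reactions, lowess-adjusted and scaled by median absolute deviation.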
Sequence,furin cleavage Z-score (7.5 min),furin cleavage Z-score (15 min),furin cleavage Z-score (30 min)
B1,-0.773 (inactive),-0.136 (inactive),0.506 (inactive)
B2,-0.112 (inactive),0.764 (inactive),1.86
B3,0.686 (inactive),-1.55 (inactive),0.247 (inactive)
B4,13.2 (active),12.9 (active),9.58 (active)
B5,6.49 (active),7.91 (active),7.38 (active)
B6,-0.626 (inactive),1.64,0.64 (inactive)
B7,10.7 (active),12 (active),8.13 (active)
B8,6.42 (active),5.25 (active),5.42 (active)
B9,0.288 (inactive),-0.123 (inactive),-0.964 (inactive)
B10,1.39,0.543 (inactive),1.88
B11,0.282 (inactive),0.423 (inactive),0.234 (inactive)
B12,-0.828 (inactive),-0.533 (inactive),-0.677 (inactive)
B13,0.97 (inactive),0.0364 (inactive),1.16
B14,-0.412 (inactive),0.71 (inactive),-1.04 (inactive)
B15,0.639 (inactive),0.541 (inactive),1.06
B16,-0.0467 (inactive),0.255 (inactive),0.551 (inactive)
B17,-0.614 (inactive),-1.25 (inactive),-0.879 (inactive)
B18,-1.42 (inactive),-1.23 (inactive),-1.24 (inactive)
B19,0.42 (inactive),0.627 (inactive),0.0701 (inactive)
B20,0.443 (inactive),-0.359 (inactive),1.47
B21,8.85 (active),8.99 (active),6.37 (active)
B22,-0.398 (inactive),-0.529 (inactive),2.44
B23,2.43,3.33,4.45 (active)
B24,0.844 (inactive),3.21,4 (active)
B25,2.07,4.37 (active),8.77 (active)
B26,0.863 (inactive),2.1,6.05 (active)
B27,1.69,-1.51 (inactive),0.645 (inactive)
B28,0.35 (inactive),-0.0116 (inactive),1.18
